Assay results from PubChem BioAssay AID1159580 (chemical genetic matrix, 2015).
Values joined by “and” are separate entries in the source; they are usually repeats but may differ in a detail not shown here. Identical values can stand only once. Among all 5,500 compounds or so, about 2,000 (36%) were called active. Inconclusive results (about 18%) are left out. Rule as the data show it: active = normalized growth mostly below about 0.91 (no sharp cut-off); inconclusive = no clear call, values can overlap the other calls; inactive = mostly above about 0.92. The list shows a part of the results.

Assay: chemical genetic growth profiling, strain panel (AID 1159580);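 also: tested at 20 µM; growth read once vehicle control cultures reached saturation at 30 °C; 1 = growth at the plate median or of vehicle wells; lower values mean less growth of the strain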
Settings: S. cerevisiae deletion strains, growth OD

Measured: normalized growth

Cc1onc(-c2ccccc2Cl)c1C(=O)N[C@@H]1C(=O)N2[C@@H]1SC(C)(C)[C@@H]2C(=O)O
inactive: locus YAL013W, strain DEP1, hits give low values 1.01 | locus YAL021C, strain ccr4, hits give low values 1.06 | locus YAL026C, strain drs2, hits give low values 1.02 | locus YAL030W, strain snc1, hits give low values 1.02 | locus YBL061C, strain skt5, hits give low values 1.02 | locus YBR009C, strain hhf1, hits give low values 0.994 | locus YBR021W, strain FUR4, hits give low values 1.02 | locus YBR023C, strain chs3, hits give low values 1.03 | locus YBR171W, strain sec66, hits give low values 1.03 | locus YBR229C, strain ROT2, hits give low values 1.01 | locus YBR231C, strain swc5, hits give low values 1.03 | locus YBR279W, strain paf1, hits give low values 1 | locus YCL011C, strain gbp2, hits give low values 1.02 | locus YCL016C, strain dcc1, hits give low values 1.01 | locus YCL029C, strain bik1, hits give low values 1.05 | locus YCL069W, strain vba3, hits give low values 1.03 | locus YCR088W, strain abp1, hits give low values 1.01 | locus YDL005C, strain med2, hits give low values 1.02 | locus YDL035C, strain GPR1, hits give low values 1 | locus YDL040C, strain nat1, hits give low values 1.02 | locus YDL074C, strain BRE1, hits give low values 1.03 | locus YDL101C, strain DUN1, hits give low values 1.01 | locus YDL134C, strain PPH21, hits give low values 1.01 | locus YDL185W, strain tfp1, hits give low values 1.01 | locus YDL192W, strain arf1, hits give low values 1.01 | locus YDR001C, strain nth1, hits give low values 1.04 | locus YDR069C, strain doa4, hits give low values 1.03 | locus YDR101C, strain arx1, hits give low values 1.02 | locus YDR137W, strain rgp1, hits give low values 0.971 | locus YDR150W, strain NUM1, hits give low values 1 | locus YDR159W, strain sac3, hits give low values 1 | locus YDR162C, strain NBP2, hits give low values 1.02 | locus YDR195W, strain ref2 1.03 | locus YDR297W, strain sur2, hits give low values 1.02 | locus YDR318W, strain mcm21, hits give low values 1.03 | locus YDR334W, strain swr1, hits give low values 1 | locus YDR335W, strain msn5, hits give low values 1.01 | locus YDR388W, hits give low values 1.02 | locus YDR392W, strain spt3, hits give low values 0.998 | locus YDR502C, strain sam2, hits give low values 1.02 | locus YEL003W, strain gim4, hits give low values 1.02 | locus YEL037C, strain rad23, hits give low values 1.02 | locus YEL061C, strain CIN8 (second series), hits give low values 1.02 | locus YEL061C, strain CIN8, hits give low values 1.01 | locus YER015W, strain faa2, hits give low values 1.02 | locus YER016W, strain bim1, hits give low values 0.994 | locus YER110C, hits give low values 1.01 | locus YER111C, strain swi4, hits give low values 1.03 | locus YER155C, strain BEM2 (second series), hits give low values 1.06 | locus YER155C, strain BEM2, hits give low values 1.01 | locus YER167W, strain BCK2, hits give low values 1.01 | locus YFR010W, strain ubp6, hits give low values 1.02 | locus YGL078C, strain dbp3, hits give low values 1.02 | locus YGL086W, strain mad1, hits give low values 1.01 | locus YGL167C, strain pmr1, hits give low values 1.03 | locus YGL173C, strain kem1, hits give low values 1.01 | locus YGL227W, strain vid30, hits give low values 1.01 | locus YGL240W, strain doc1, hits give low values 1.02 | locus YGL248W, strain PDE1, hits give low values 1.02 | locus YGL253W, strain hxk2, hits give low values 1.02 | locus YGR078C, strain PAC10, hits give low values 1.01 | locus YGR135W, strain pre9, hits give low values 1.03 | locus YGR229C, strain SMI1, hits give low values 1.02 | locus YGR252W, strain gcn5, hits give low values 1.05 | locus YHR013C, strain ard1, hits give low values 1.04 | locus YHR027C, strain rpn1, hits give low values 1.02 | locus YHR030C, strain SLT2, hits give low values 1.01 and 1 | locus YHR079C, strain IRE1 (second series), hits give low values 1.02 | locus YHR079C, strain IRE1, hits give low values 1 | locus YHR094C, strain hxt1, hits give low values 1.02 | locus YHR129C, strain ARP1, hits give low values 1.01 | locus YHR142W, strain chs7, hits give low values 1.02 | locus YHR200W, strain rpn10, hits give low values 1.03 | locus YIL066C, strain RNR3, hits give low values 1.01 | locus YIL073C, strain SPO22, hits give low values 1.06 | locus YIL125W, strain kgd1, hits give low values 1.03 | locus YIR030C, strain dcg1, hits give low values 1.02 | locus YJL092W, strain hpr5, hits give low values 1.03 | locus YJL095W, strain BCK1 (second series), hits give low values 1.02 | locus YJL095W, strain BCK1, hits give low values 1.02 and 0.998 | locus YJL115W, strain asf1, hits give low values 1.01 | locus YJL129C, strain trk1, hits give low values 1.05 | locus YJL134W, strain LCB3, hits give low values 1 | locus YJL154C, strain vps35, hits give low values 1.03 | locus YJL164C, strain tpk1, hits give low values 1.01 | locus YJL166W, strain qcr8, hits give low values 1.03 | locus YJL168C, strain set2, hits give low values 1.02 | locus YJL187C, strain SWE1 (second series), hits give low values 1.02 | locus YJL187C, strain SWE1, hits give low values 1.01 | locus YJR043C, strain POL32, hits give low values 0.995
